# PubChem BioAssay (Tox21)
# Records with an inconclusive call do not appear. Active and inactive are the calls of the source. Calls follow the shape of the dose curve; as a rule, active = well fitted cell-killing curve with a large enough effect in the repeat runs; inconclusive = weak or mixed curves, or effect the other way; inactive = flat fitted curve, though single readings scatter.
# Test: qHTS assay to identify small molecule antagonists of the estrogen receptor alpha (ER-alpha) signaling pathway using the BG1 cell line in the presence of 0.1 nM 17-beta-estradiol - cell viability counter screen (AID 1259241); also: nearly all actives have a fitted effect of over 40% in size
# Settings: VM7Luc4E2 (BG1) viability, CellTiter-Fluor protease, 22 h, 0.1 nM estradiol agonist added; series mostly up to 92.4 µM; activity change, negative = cytotoxicity: at the top concentration
# Summary of the method: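 In this screen, hormone-deprived VM7Luc4E2 cells were seeded at 4,000 per well, dosed with compound and 0.1 nM estradiol final, and incubated 22 hr at 37C and 5% CO2; fluorogenic live-cell protease signal reported viability.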
# % is scaled to controls: 0 for no effect and ±100 for the full control effect.
row,Structure (SMILES),"activity change, negative = cytotoxicity"
1,O=C1NC(=O)c2cccc3cccc1c23,1.56% (inactive)
2,Cc1ccc(NC(=O)N(C)C)cc1NC(=O)N(C)C,4.52% (inactive)
3,O=[N+]([O-])C1(Br)COCOC1,-1.52% (inactive)
4,O=C(O)c1cccc(Oc2ccccc2)c1,0.0376% (inactive)
5,Nc1c(Cl)cc(Cl)cc1[N+](=O)[O-],0.859% (inactive)
6,C=C(C)c1ccccc1,10.2% (inactive)
7,CCCCCc1ccco1,-4.57% [at 42.5 µM] (inactive)
8,CSCC[C@H](NC(=O)[C@H](Cc1c[nH]c2ccccc12)NC(=O)CCNC(=O)OC(C)(C)C)C(=O)N[C@@H](CC(=O)O)C(=O)N[C@@H](Cc1ccccc1)C(N)=O,0.278% [at 42.5 µM] (inactive)
9,CCCCCCOC(=O)CCCCC,4.06% (inactive)
10,COC(OC)OC,0% (inactive)
11,CC(C)COC(=O)COc1cc(Cl)c(Cl)cc1Cl,-1.3% (inactive)
12,O=c1[nH][nH]c(=O)c2cc([N+](=O)[O-])ccc12,-11.1% (inactive)
13,C1CCCCC1,2.26% (inactive)
14,NC(=O)c1ccccc1[N+](=O)[O-],15.3% (inactive)
15,Cc1ccc(N(CCO)CCO)cc1,-0.673% (inactive)
16,CC[C@H]1OC(=O)[C@H](C)[C@@H](O[C@H]2C[C@@](C)(OC)[C@@H](O)[C@H](C)O2)[C@H](C)[C@@H](O[C@@H]2O[C@H](C)C[C@H](N(C)C)[C@H]2O)[C@](C)(O)C[C@@H](C)CN(C)[C@H](C)[C@@H](O)[C@]1(C)O,-7.57% [at 42.5 µM] (inactive)
17,SCCc1cnccn1,-5.08% (inactive)
18,Cc1ccc(N(CC2=NCCN2)c2cccc(O)c2)cc1,0.0274% [at 42.5 µM] (inactive)
19,O=S(=O)(O)CO,-0.302% (inactive)
20,Oc1ccc2c(c1)Cc1ccccc1-2,-4.44% (inactive)
21,O=C(O)CO,-1.55% (inactive)
22,CC(C)COC(=O)c1ccc(O)cc1,-3.64% (inactive)
23,ClC1=C(Cl)C1(Cl)Cl,6.63% (inactive)
